Measurements reported in the supplement of paper PMC11732987, “Enantioselective OTUD7B fragment discovery through chemoproteomics screening and high-throughput optimisation” (Communications Chemistry, 2025).
Values without a mark were called inactive.

Legend:
Assay in all cases: log2 ratio of Biotin-Ahx-Ub-VS probe labelling (fragment/DMSO); higher = less target engagement (more negative = stronger competition), active = hit call of the paper (q ≤ 0.05, log2 ratio ≤ -1)
Details in all cases: compound concentration: 200 uM; treatment time: 3 h
UniProt O00507 = target: UniProt O00507
UniProt O00507, sequence (O00507 whole entry, the tested form may be a part): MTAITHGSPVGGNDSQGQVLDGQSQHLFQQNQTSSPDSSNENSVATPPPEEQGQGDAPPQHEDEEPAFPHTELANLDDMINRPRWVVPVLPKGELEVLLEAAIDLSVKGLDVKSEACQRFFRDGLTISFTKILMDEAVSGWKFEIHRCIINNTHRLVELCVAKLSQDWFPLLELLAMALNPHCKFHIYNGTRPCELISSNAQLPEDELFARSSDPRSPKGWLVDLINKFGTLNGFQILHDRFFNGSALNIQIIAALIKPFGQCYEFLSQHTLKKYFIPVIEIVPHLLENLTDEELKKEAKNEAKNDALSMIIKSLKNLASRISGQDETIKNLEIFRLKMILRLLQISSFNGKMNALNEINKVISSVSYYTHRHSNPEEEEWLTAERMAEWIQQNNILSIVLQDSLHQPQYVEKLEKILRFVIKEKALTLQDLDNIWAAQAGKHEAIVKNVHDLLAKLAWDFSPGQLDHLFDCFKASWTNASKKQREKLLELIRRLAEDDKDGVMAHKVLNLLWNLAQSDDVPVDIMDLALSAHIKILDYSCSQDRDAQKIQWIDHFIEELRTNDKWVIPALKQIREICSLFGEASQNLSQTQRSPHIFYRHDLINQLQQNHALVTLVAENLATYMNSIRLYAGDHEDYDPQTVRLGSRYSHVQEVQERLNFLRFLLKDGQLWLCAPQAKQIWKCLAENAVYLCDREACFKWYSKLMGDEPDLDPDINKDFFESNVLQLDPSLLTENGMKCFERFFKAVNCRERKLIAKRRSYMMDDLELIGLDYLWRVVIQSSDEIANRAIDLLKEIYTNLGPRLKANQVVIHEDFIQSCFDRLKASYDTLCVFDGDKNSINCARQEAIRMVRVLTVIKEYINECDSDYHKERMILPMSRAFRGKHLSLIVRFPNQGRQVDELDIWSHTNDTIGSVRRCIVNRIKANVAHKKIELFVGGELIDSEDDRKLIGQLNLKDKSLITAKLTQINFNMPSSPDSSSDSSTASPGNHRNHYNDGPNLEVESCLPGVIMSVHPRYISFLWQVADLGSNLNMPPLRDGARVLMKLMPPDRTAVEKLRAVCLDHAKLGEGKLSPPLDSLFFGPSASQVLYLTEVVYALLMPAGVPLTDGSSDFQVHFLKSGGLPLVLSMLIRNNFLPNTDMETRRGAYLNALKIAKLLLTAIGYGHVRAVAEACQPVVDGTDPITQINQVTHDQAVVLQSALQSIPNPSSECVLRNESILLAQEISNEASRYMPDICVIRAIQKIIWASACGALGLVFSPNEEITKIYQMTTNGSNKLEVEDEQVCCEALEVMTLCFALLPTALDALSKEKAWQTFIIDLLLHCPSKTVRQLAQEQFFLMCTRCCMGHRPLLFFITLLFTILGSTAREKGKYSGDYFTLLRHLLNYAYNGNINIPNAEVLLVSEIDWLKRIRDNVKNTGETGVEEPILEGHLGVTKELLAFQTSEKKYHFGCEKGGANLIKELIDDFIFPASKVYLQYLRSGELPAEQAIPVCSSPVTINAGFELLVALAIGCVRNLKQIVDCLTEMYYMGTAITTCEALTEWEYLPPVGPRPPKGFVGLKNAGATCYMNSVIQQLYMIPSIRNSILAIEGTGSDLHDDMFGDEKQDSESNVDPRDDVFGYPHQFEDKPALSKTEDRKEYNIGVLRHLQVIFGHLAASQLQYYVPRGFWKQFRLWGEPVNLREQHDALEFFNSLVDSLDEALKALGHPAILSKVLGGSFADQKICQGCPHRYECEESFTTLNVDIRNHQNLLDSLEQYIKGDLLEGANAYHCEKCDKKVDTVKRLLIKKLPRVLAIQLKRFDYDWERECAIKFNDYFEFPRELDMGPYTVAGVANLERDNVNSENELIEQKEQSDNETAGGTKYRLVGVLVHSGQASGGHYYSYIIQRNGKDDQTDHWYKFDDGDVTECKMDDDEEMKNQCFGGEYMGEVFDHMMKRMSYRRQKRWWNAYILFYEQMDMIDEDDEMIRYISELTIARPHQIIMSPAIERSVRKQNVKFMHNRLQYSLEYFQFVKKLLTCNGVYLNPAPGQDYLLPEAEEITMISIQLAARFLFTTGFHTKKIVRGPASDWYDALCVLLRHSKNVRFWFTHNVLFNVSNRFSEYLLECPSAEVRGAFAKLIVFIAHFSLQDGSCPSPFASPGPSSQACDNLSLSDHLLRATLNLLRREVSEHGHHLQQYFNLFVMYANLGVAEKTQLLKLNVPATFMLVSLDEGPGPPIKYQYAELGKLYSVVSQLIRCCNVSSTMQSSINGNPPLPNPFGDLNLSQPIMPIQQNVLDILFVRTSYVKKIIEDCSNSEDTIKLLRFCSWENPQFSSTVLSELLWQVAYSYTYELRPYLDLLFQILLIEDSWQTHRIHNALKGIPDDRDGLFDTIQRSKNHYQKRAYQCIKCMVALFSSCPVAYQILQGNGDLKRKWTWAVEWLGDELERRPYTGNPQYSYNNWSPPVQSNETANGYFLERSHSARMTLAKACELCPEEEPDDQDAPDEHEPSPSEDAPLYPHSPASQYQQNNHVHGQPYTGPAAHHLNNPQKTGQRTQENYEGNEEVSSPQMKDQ
How it was run: (§1)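 HEK293T lysate (495 µg per sample, in Tris/CHAPS/IGEPAL buffer with protease inhibitors) was exposed in triplicate for 3 h to fragment at 200 µM or to vehicle, then to Biotin-Ahx-Ub-VS at 0.5 µM final for 1 h. Labelled DUBs were enriched on NeutrAvidin, digested with LysC and trypsin, and analysed by diaPASEF LC-MS/MS. Spectronaut label-free quantities were normalised to the global median, and values are average log2 ratios of fragment over vehicle from an unpaired t-test. Only proteins with ≥2 unique peptides were used.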

UniProt P51784 = target: UniProt P51784
UniProt P51784, sequence (P51784 whole entry): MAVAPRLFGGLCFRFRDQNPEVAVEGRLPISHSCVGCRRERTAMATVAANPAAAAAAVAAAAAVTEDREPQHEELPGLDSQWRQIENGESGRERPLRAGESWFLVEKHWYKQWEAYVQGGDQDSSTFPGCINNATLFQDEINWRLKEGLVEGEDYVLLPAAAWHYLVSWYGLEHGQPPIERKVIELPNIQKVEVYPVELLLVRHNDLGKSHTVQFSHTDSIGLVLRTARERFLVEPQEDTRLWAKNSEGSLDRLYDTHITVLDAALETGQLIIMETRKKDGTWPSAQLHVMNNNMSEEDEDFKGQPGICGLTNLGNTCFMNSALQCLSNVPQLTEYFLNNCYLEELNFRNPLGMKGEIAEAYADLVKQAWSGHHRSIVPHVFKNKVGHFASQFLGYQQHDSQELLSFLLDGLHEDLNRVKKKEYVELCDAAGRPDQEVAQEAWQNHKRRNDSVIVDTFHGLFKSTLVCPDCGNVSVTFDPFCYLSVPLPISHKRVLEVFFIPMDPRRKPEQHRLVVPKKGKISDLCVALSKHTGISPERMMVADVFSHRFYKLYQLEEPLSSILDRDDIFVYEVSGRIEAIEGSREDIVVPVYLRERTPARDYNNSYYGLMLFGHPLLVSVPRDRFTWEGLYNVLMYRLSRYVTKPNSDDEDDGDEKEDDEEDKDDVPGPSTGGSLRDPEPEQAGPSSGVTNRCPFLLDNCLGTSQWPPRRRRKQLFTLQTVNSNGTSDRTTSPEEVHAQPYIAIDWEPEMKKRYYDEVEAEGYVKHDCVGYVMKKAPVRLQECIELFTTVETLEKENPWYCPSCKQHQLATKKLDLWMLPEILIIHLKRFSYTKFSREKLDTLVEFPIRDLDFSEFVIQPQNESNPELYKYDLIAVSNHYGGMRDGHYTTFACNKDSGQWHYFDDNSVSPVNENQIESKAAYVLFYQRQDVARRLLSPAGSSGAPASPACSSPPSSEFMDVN
How it was run: as §1

UniProt Q5T2D3 = target: T1, UniProt Q5T2D3
T1 sequence (whole entry): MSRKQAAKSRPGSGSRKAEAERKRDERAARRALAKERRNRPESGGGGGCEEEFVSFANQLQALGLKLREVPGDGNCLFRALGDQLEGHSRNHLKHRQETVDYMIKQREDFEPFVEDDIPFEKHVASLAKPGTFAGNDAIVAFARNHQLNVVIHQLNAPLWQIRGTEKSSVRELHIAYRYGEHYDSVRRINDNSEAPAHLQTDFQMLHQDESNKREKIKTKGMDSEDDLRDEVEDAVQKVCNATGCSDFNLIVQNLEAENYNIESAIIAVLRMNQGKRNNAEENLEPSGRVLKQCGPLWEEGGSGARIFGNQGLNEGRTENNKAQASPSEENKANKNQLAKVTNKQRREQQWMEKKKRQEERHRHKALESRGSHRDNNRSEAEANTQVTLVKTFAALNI
How it was run: as §1

UniProt Q8TE49 = target: T2, UniProt Q8TE49
T2 sequence (whole entry): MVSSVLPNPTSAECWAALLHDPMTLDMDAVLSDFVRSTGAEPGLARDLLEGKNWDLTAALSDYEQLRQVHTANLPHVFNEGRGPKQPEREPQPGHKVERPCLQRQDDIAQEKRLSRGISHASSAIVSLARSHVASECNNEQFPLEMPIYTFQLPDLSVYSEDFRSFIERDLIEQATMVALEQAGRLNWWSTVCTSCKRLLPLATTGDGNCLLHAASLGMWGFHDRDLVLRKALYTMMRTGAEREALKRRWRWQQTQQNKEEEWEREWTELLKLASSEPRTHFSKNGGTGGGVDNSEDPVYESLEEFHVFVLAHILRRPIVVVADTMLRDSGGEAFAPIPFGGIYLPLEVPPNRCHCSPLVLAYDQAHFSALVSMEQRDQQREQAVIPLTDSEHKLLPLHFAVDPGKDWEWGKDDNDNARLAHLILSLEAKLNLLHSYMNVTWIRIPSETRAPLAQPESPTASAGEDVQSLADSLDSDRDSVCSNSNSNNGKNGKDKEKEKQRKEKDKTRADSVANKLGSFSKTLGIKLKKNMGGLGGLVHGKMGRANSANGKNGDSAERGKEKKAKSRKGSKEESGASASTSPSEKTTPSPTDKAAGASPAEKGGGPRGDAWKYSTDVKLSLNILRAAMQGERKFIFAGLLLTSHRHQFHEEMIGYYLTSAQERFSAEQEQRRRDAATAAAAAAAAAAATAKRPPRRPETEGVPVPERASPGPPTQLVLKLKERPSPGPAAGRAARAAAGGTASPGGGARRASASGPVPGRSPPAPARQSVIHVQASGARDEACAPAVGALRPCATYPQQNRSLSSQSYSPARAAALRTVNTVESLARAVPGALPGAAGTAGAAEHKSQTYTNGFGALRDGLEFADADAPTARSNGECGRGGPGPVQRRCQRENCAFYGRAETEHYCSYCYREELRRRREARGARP
How it was run: as §1

UniProt Q9P2H5 = target: T3, UniProt Q9P2H5
T3 sequence (whole entry): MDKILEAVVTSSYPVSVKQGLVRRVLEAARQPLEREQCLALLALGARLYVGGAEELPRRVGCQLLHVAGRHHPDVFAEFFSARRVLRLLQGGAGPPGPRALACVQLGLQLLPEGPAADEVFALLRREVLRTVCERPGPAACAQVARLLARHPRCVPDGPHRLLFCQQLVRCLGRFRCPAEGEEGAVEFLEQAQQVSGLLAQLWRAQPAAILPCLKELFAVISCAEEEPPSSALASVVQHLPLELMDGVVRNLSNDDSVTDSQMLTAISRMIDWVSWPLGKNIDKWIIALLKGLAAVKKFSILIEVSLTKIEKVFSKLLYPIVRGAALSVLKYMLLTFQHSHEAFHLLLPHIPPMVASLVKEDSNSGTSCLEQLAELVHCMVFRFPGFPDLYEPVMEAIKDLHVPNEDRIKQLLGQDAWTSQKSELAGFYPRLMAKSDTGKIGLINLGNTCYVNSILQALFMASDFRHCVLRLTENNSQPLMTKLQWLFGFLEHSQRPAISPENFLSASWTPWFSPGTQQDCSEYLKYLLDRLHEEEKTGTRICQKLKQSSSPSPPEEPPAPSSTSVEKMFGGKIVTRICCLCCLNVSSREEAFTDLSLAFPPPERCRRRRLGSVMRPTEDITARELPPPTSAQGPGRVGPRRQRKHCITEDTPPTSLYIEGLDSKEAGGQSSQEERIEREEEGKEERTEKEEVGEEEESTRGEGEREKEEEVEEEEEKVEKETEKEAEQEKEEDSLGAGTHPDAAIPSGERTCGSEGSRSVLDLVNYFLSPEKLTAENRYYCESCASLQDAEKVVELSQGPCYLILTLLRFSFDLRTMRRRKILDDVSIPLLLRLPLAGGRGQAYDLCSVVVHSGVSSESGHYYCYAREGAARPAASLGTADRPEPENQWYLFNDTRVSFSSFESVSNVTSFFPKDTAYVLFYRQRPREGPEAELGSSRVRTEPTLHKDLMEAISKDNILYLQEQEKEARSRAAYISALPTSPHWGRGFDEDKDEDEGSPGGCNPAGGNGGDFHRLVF
How it was run: as §1

UniProt Q9UGI0 = target: T4, UniProt Q9UGI0
T4 sequence (whole entry): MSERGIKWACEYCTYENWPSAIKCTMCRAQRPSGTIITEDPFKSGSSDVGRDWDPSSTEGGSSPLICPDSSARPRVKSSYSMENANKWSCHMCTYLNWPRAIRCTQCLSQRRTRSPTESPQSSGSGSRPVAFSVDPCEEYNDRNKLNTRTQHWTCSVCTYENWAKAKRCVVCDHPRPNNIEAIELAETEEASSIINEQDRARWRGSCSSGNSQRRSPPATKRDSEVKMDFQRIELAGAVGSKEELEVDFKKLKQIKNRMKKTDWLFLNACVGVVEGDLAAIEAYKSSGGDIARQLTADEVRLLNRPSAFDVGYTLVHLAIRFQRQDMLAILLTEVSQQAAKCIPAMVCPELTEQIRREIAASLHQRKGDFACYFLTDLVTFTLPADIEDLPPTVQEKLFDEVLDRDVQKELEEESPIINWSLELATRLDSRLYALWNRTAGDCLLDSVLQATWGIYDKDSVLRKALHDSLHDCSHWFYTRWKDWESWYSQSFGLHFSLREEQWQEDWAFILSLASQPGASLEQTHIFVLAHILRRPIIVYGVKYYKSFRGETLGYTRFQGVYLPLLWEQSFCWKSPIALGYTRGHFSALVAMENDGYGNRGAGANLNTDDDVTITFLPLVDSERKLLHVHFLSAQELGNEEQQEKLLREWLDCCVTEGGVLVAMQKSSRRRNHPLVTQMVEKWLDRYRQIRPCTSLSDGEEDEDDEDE
How it was run: as §1

YOD1 = target: T5, YOD1 (UniProt Q5VVQ6)
T5 sequence (whole entry): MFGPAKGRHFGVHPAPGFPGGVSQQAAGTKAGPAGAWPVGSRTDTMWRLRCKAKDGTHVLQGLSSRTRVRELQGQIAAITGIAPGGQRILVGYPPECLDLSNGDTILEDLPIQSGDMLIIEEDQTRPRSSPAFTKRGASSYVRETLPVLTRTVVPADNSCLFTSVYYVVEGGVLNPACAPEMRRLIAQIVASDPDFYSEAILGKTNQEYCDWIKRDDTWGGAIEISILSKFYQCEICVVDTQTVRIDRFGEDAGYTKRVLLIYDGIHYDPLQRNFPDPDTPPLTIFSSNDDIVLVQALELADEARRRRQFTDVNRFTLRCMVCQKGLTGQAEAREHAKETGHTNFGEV
How it was run: as §1

Row | Compound | log2 ratio of Biotin-Ahx-Ub-VS probe labelling (UniProt O00507) | log2 ratio of Biotin-Ahx-Ub-VS probe labelling (UniProt P51784) | log2 ratio of Biotin-Ahx-Ub-VS probe labelling (UniProt Q5T2D3) | log2 ratio of Biotin-Ahx-Ub-VS probe labelling (UniProt Q8TE49) | log2 ratio of Biotin-Ahx-Ub-VS probe labelling (UniProt Q9P2H5) | log2 ratio of Biotin-Ahx-Ub-VS probe labelling (UniProt Q9UGI0) | log2 ratio of Biotin-Ahx-Ub-VS probe labelling (YOD1)
1 | Cc1cccc(N(CCC#N)C(=O)CCl)c1C | 0.294 | 0.0536 | -0.0559 | -1.26 (active) | -0.386 | -0.934 | 0.144
2 | Cc1cc(CC(C)NC(=O)CCl)n[nH]1 (stereo not given) | -0.165 | -0.131 | -0.595 | 0.0154 | -0.232 | -0.68 | 0.241
3 | Cl.Cn1nc2c(c1CNC(=O)CCl)CCCC2 | 0.0971 | 0.0528 | -0.274 | -0.529 | -0.23 | -0.319 | -0.144
4 | O=C(CCl)N1CC=C(c2c[nH]c3ccccc23)CC1 | -1.28 (active) | -0.291 | -0.405 | -0.72 | -0.734 | -1.14 (active) | -0.219
5 | Cl.Cn1c(CNC(=O)CCl)nc2cccnc21 | -0.348 | -0.0765 | -0.354 | -0.488 | -0.199 | -0.199 | -0.334
6 | O=C(CCl)Nc1cc2c(cc1Cl)OCCCO2 | 0.443 | 0.0196 | 0.0208 | -0.506 | -0.0168 | -0.0467 | 0.361
7 | O=C(CCl)Nc1nnc(CC(F)(F)F)o1 | -0.0948 | -6e-05 | -0.844 | -0.179 | -0.149 | -0.304 | 0.0603
8 | Cc1nc(CNC(=O)CCl)c2ccccn12.Cl | 0.444 | -0.0444 | -0.454 | -0.499 | -0.818 | -0.311 | 0.114
9 | COc1cc(Cl)c(C)cc1NC(=O)CCl | -0.429 | -0.107 | -0.258 | -0.622 | -0.319 | -1.23 (active) | -0.11
10 | O=C(CCl)N1CCC(OCc2ccccc2F)CC1 | -0.226 | 0.146 | -0.173 | -0.355 | 0.097 | -0.394 | 0.135
